Hits are enriched below; roughly 12% of the tested compounds scored in any of these assays.
Pf growth 48h: P. falciparum growth inhibition at 48 hours (one generation); P. falciparum luciferase growth in erythrocytes, 48 h; Potency, µM (series often up to 28.7 µM), for inactives: top-dose activity change, negative = inhibition, usual class: inhibitors; 310,000 tested, 5.9% active; note: % is set by controls: 0 for no effect and ±100 for the full control effect
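Growth was read as firefly luciferase luminescence after a 48 h, 37 C, 5% CO2 exposure of compounds to reporter-bearing P. falciparum cultures (0.1% parasitemia, 2% hematocrit final) in Albumax-supplemented RPMI 1640.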
Pf growth 96h: P. falciparum growth inhibition at 96 hours | P. falciparum luciferase reporter growth, 96 h | Potency, µM (highest dose often 28.7 µM), for inactives: at the top dose activity change, negative = inhibition, most hits filed as inhibitors | 320,000 tested, 6.9% active | AID 504834; note: % is set by controls: 0 for no effect and ±100 for the full control effect
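Cell-based qHTS: luciferase-tagged P. falciparum in erythrocytes (2% hematocrit, 0.05% parasitemia final) incubated with compounds for 96 hours, 37 C, 5% CO2; luciferase detection reagent then added and luminescence measured.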
Sm TGR block: blocks Schistosoma mansoni thioredoxin glutathione reductase; Q962Y6; purified TGR, DTNB reduction, TNB absorbance 405 nm; Potency, µM (series often up to 114 µM), inactives show at the top dose activity change, negative = inhibition, hits mostly inhibitors; 360,000 tested, 3% active; AID 485364; note: % is set by controls: 0 for no effect and ±100 for the full control effect; nearly all actives have a fitted effect of over 60% in size
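TGR 20 nM + NADPH 100 uM (dispensed conc.), cpd preinc 15 min RT; start with NADPH (500 uM addition) then DTNB (15 mM addition). Kinetic TNB absorbance, 405 nm filter. Four-parameter Hill fit across titration.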
SARS PLpro yeast: inhibitors of SARS-CoV papain-like protease in yeast | S. cerevisiae expressing SARS-CoV PLpro, growth rescue | Potency, µM (series often up to 32.9 µM), for the others: at the highest dose activity, positive = growth rescue, hits mostly activators | 330,000 tested, 0.19% active | AID 485353; calls by dose curve; note: 0% is about no effect; nearly all actives have a fitted effect of over 55% in size
* = called active by the depositor; ? = inconclusive; · = no result given; [ ] = dose if it differs, or a comment. Unless noted, calls come from the whole dose curve; as a rule, active = well fitted curve in the direction sought with a large enough effect; inconclusive = small, poorly fitted or top-dose-only effect, or another doubt; inactive = no such curve, though single readings can be large; an effect the other way counts as inactive or inconclusive. Potency is the fitted concentration of half-maximal effect.

SMILES	Pf growth 48h	Pf growth 96h	Sm TGR block	SARS PLpro yeast
CC1(C)CC(NC(=O)CCc2nnc(CCCCc3ccccc3)o2)CCO1 (centres undefined)	-19.6%	10.4µM*	0.0%	0.6%
C/C(=N\NC(=O)c1nn(C)cc1Br)c1cccc(NC(=O)C(C)(C)C)c1	?	?	-0.9%	4.7%
CCN1C(=O)C2(Nc3ccccc3-c3nc4ccccc4n32)c2cc(OC)ccc21 (centres undefined)	9.28µM*	4.7%	0.0%	9.4%
O=C(Nc1ccc(F)cc1)c1ncn(-c2ccccc2)n1	·	·	5.2%	·
COc1ccccc1C(=O)Nc1ccnn1C1CCN(Cc2cnn(C)c2C)CC1	-4.5%	6.57µM*	-0.5%	-2.8%
C/C(=N\NC(=O)c1cccc(S(=O)(=O)N2CCOCC2)c1)c1ccc(O)cc1	-20.5%	0.586µM*	-6.8%	3.5%
COc1cccc(C(=O)NCC2(c3ccccc3)CCCC2)c1OC	?	?	2.5%	0.4%
CCN(c1ccccc1)S(=O)(=O)c1ccc(OC)c(NC(=O)CNCCc2ccccc2)c1	11.7µM*	?	13.7%	-0.7%
CCCCN1CC(=O)N2[C@H]3c4cc(OC)ccc4OC[C@@H]3[C@H](C(=O)OCC)[C@]2(C)C1=O	-20.8%	?	-11.7%	3.9%
CN(Cc1c(F)cccc1Cl)C(=O)c1ccc(NS(=O)(=O)c2ccc3[nH]c(=O)[nH]c3c2)cc1	13.2%	?	7.6%	1.2%
Cc1ccc(CNC(=O)Cn2cc(C(=O)c3ccc(Cl)cc3)c(=O)c3ccc(C)nc32)cc1	·	·	1.4%	·
COc1ccc(N2CCN(c3ncnc4onc(C)c34)CC2)cc1	·	·	0.1%	·
CC1=C(C(=O)Nc2cccnc2)C(c2cccc(Br)c2)n2nc(SCc3ccccc3)nc2N1 (centres undefined)	·	·	-16.2%	·
COC(=O)c1sc(-c2ccc(Cl)cc2)cc1NC(=O)COCC(=O)O	2.08µM*	-8.4%	5.7%	1.5%
CCOC(=O)CSc1nnc(-c2cc(OC)c(OC)c(OC)c2)o1	0.8%	41.2%	-11.4%	0.1%
COc1cccc(CN(C)C(=O)c2[nH]c(C)c(C(C)=O)c2C)c1OC	11.7µM*	7.38µM*	-22.9%	0.6%
CC1CCCC(C)N1C(=O)Cn1nnc(-c2ccc([N+](=O)[O-])cc2)n1 (centres undefined)	5.8%	-25.2%	-32.5%	2.4%
CCCCCCN(C(=O)CCCCCN1C(=O)NC(c2cccc([N+](=O)[O-])c2)C(C(=O)OCc2ccccc2)=C1C)C(C(=O)NCCCC)c1ccc(OCC(=O)OC)c(C(=O)OC)c1 (centres undefined)	?	5.22µM*	3.6%	-1.0%
O=C(NC1CCCc2ccccc21)c1ccccc1OC(F)F (centres undefined)	-0.8%	?	-5.2%	-2.6%
COc1ccc(/C=C/C(=O)Nc2ccc(S(=O)(=O)N3CCOCC3)cc2)c(OC)c1	9.28µM*	9.28µM*	6.3%	0.2%
Cc1sc2ncn(CC(=O)N3CCN(c4ccccc4)CC3)c(=O)c2c1S(=O)(=O)N1CCN(c2ncccn2)CC1	·	·	-6.0%	·
CC(C)c1nc(N2CCN(C(=O)c3ccccc3)CC2)c(C#N)c2c1COC(C)(C)C2	10.4µM*	231.0%	11.4%	-1.6%
CC(NC(=O)c1cc2ccccc2oc1=O)c1ccccc1 (centres undefined)	11.4%	11.7µM*	-5.8%	-11.1%
CC(C)(C)C(=O)Nc1nc2c(c(=O)[nH]1)CCCC2	9.28µM*	27.8%	-1.8%	-1.4%
COC(=O)[C@@]1(C)[C@H]2C(=O)N(C)C(=O)[C@H]2[C@H]2CN=C(SC)N21	·	·	·	14.4%
SMILES	Pf growth 48h	Pf growth 96h	Sm TGR block	SARS PLpro yeast
CC1=C(c2ccc(C)c(C)c2)S(=O)(=O)N=C1N1CCC(C(=O)NCc2ccc(C)o2)CC1	·	·	-17.7%	·
O=C(NCc1cccs1)C1CCC(CNS(=O)(=O)c2ccccc2)CC1 (centres undefined)	-3.8%	81.1%	-3.1%	0.3%
Cc1nn(-c2ccc(F)cc2)c(Cl)c1/C=C/C(=O)N1CCNC(=O)C1	-22.9%	13.1µM*	8.7%	-1.2%
Cc1cc(C)n(CCc2nc(-c3cccs3)cs2)n1	7.3%	4.4%	-0.4%	23.3%
CC1(C)Cc2c(cnn2-c2ccccc2)-c2c1c1ccccc1n2CC(O)CCl (centres undefined)	11.7µM*	?	-21.6%	-46.8%
CC(C)CCN(C(=O)Nc1ccc(Cl)cc1)C1CCN(C(C)C)CC1	13.1µM*	?	1.8%	-0.7%
COC(=O)c1c(C(=O)OC)c(-c2cccc(F)c2)n2c1CS(=O)C2 (centres undefined)	1.2%	45.1%	-7.9%	3.6%
C(=N\n1c2ccccc2c2ccccc21)/c1ccccc1	45.5%	-5.9%	9.4%	-1.1%
COc1ccc(S(=O)(=O)NNC(=O)c2cc3cc4ccccc4nc3s2)cc1	?	-2.1%	0.1%	2.5%
COC(=O)c1c(N2C(=O)[C@H]3[C@@H](C2=O)[C@]2(C(=O)Nc4c2ccc(C)c4C)N2CCC[C@@H]32)sc(C)c1C	0.0%	?	56.2µM*	-9.2%
CS(=O)(=O)N(CC(=O)N1CCN(c2ccccc2F)CC1)c1cc(C(F)(F)F)ccc1Cl	·	10.4µM*	1.5%	0.4%

Bioassay records from PubChem BioAssay.
